# Laboratory results taken from PubChem BioAssay (NCATS).
# Values without a mark were called inactive. Results filed as inconclusive are left out. Where a call stands in place of a potency, no number is given. Calls of active or inactive are those of the source. The call rests on the fitted dose curve; in most records, active means well fitted inhibition curve with a large enough effect; inconclusive means small, poorly fitted or top-dose-only effect; inactive means flat fitted curve, though single readings scatter.
# Columns and labels:
# [1] = biological target: Glutathione peroxidase 1 (Homo sapiens) (UniProt P07203); assay: Primary qHTS Assay for Inhibitors of Recombinant Selenoprotein Glutathione Peroxidase 1 (GPX1) (AID 1845191); further: nearly all actives have a fitted effect of over 65% in size
# Method in brief: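 GR-coupled assay: compounds preincubated 30 min at room temperature with GPX1, then reaction started with CHP; final 10 nM GPX1, 1 mM GSH, 0.5 mM CHP, 0.5 mM NADPH, 100 nM GR, 0.01% BSA, pH 7.5 Tris buffer. NADPH fluorescence (340/450 nm) read at 0 and 15 min.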
# [2] = biological target: Phospholipid hydroperoxide glutathione peroxidase GPX4 (Homo sapiens) (UniProt P36969); assay: Primary qHTS Assay for Inhibitors of Recombinant Selenoprotein Glutathione Peroxidase 4 (GPX4) (AID 1845192); further: nearly all actives have a fitted effect of over 65% in size; further: potency means the concentration at half of the fitted maximal effect; on activity change, negative = inhibition: series mostly up to about 50 µM
# Method in brief: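 GR-coupled assay: recombinant GPX4 preincubated 30 min with compound at room temperature; final 200 nM GPX4, 1 mM GSH, 0.5 mM cumene hydroperoxide, 0.5 mM NADPH, 100 nM GR, 0.01% BSA, pH 7.5 Tris. NADPH fluorescence (340/450 nm) read at 0 and 15 min.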
# [3] = biological target: Luciferin 4-monooxygenase (Photinus pyralis) (UniProt P08659); assay: Primary firefly luciferase (FLuc) qHTS assay for identification of artifact compounds. (AID 1845220); further: nearly all actives have a fitted effect of over 60% in size; further: potency means the concentration at half of the fitted maximal effect; on activity change, negative = inhibition: series mostly up to about 54 µM
# Method in brief: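 Enzymatic FLuc inhibition assay: compounds pre-exposed to luciferin/ATP (10 uM each) for 15 min, then purified P. pyralis enzyme at 10 nM added. Read-out: luminescence at 5 min.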
# Glutathione peroxidase 1 (Homo sapiens), sequence (P07203 whole entry, looked up): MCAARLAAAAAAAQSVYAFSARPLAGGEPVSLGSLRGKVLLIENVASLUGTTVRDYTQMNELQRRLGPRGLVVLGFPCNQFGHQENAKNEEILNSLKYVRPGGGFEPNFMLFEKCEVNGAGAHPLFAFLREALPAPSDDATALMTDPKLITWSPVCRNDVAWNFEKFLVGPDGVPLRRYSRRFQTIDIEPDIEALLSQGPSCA
# Phospholipid hydroperoxide glutathione peroxidase GPX4 (Homo sapiens), sequence (P36969 whole entry, looked up): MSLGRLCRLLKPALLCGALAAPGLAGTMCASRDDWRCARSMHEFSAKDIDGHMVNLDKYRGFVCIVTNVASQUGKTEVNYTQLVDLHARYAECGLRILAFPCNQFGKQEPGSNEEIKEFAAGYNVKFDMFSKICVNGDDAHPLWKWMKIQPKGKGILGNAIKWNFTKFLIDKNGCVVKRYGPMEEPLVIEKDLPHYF
smiles,measurement,setting,value
C[C@@H]([C@H](O)c1ccccc1)N(C)C,Potency,[1],inactive
same,Potency,[2],inactive
COc1ccccc1CN[C@H]1C2CCN(CC2)[C@H]1C(c1ccccc1)c1ccccc1,Potency,[1],inactive
same,Potency,[2],inactive
same,Potency,[3],inactive
O=C(C[C@@H]1NCCC[C@H]1O)Cn1cnc2cc(Br)c(Cl)cc2c1=O,Potency,[1],inactive
same,Potency,[2],17.8 µM (active)
OC1(c2ccc(Cl)cc2)c2ccccc2C2=NCCN21 (configuration not stated),Potency,[1],inactive
same,Potency,[2],inactive
same,Potency,[3],inactive
CCC(=O)O[C@@](Cc1ccccc1)(c1ccccc1)[C@@H](C)CN(C)C,Potency,[1],inactive
same,Potency,[2],inactive
O=[N+]([O-])C(Br)(CO)CO,Potency,[1],inactive
same,Potency,[2],inactive
CCCCCCn1c(=O)c(C(=O)Nc2ccc(C(=O)OCCC)cc2)c(O)c2ccccc21,outcome,[1],inactive [at 9.52 µM]
same,"activity change, negative = inhibition",[2],18.5% [at 9.73 µM]
same,"activity change, negative = inhibition",[3],0.207% [at 11.6 µM]
Ic1ccccc1CNC1C2CCN(CC2)C1C(c1ccccc1)c1ccccc1 (configuration not stated),Potency,[1],inactive
same,Potency,[2],inactive
CC(C)CCC(=O)O[C@H]1CC[C@H]2[C@@H]3CCC4=CC(=O)CC[C@]4(C)[C@H]3CC[C@]12C,Potency,[1],inactive
same,Potency,[2],inactive
CC1=CC2/C=C(\C)CCC(O)C3OC(C)(C)OC3CC(=O)OC23C(=O)NC(CC(C)C)C3C1C (configuration not stated),Potency,[1],inactive
same,Potency,[2],inactive
same,Potency,[3],inactive
Cn1sc(Cl)cc1=O,Potency,[1],inactive
same,Potency,[2],inactive
C=CC[C@]1(O)CC[C@H]2[C@@H]3CCC4=CCCC[C@@H]4[C@H]3CC[C@@]21C,Potency,[1],inactive
same,Potency,[2],inactive
COc1ccc2c(c1O)-c1cccc3c1[C@@H](C2)N(C)CC3,Potency,[1],inactive
same,Potency,[2],inactive
C[C@]12CC[C@H]3[C@@H](CC[C@@]45O[C@@H]4C(O)=C(C#N)C[C@]35C)[C@@H]1CC[C@@H]2O,Potency,[1],inactive
same,Potency,[2],inactive
Oc1ccc2c3c1O[C@H]1[C@@H](O)CC[C@@]4(O)[C@@H](C2)N(CC2CCC2)CC[C@]314,Potency,[1],inactive
same,Potency,[2],inactive
C[C@]12CCC(=O)C=C1C=C[C@@H]1[C@@H]2CC[C@@]2(C)[C@H]1CC[C@@]2(O)CCC(=O)O,Potency,[1],inactive
same,Potency,[2],inactive
CC(=O)OC1CC(O)C2(C)C(CC(OC(C)=O)C3(C)C2CCC2(C)C(c4ccoc4)C(=O)C4OC423)C1(C)C (configuration not stated),Potency,[1],inactive
same,Potency,[2],inactive
same,Potency,[3],inactive
COC1CC(OC2CCC3(C)C(=CCC4C3CCC3(C)C(C(C)OC5OC(COC6OC(CO)C(O)C(O)C6O)C(O)C(O)C5O)CCC43O)C2)OC(C)C1OC1OC(C)C(O)C(OC)C1O (configuration not stated),Potency,[1],inactive
same,Potency,[2],inactive
same,outcome,[3],inactive [at 11.6 µM]
CCCN1CCO[C@H]2c3cc(O)ccc3OC[C@@H]21,Potency,[1],inactive
same,Potency,[2],inactive
same,Potency,[3],inactive
CCOc1ccc2c3c1O[C@H]1[C@@H](O)C=C[C@H]4[C@@H](C2)N(C)CC[C@@]341,Potency,[1],inactive
same,Potency,[2],inactive
CN1[C@@H]2CC[C@H]1CC(OC(=O)C1C=Nc3ccccc31)C2 (some centres not stated),Potency,[1],inactive
same,Potency,[2],inactive
same,Potency,[3],inactive
O=[N+]([O-])c1ccccc1,Potency,[1],inactive
same,Potency,[2],inactive
NCC(O)c1cccc(O)c1 (configuration not stated),Potency,[1],inactive
same,Potency,[2],inactive
COc1cc2c(cc1OC)[C@@]13CCN4CC5=CCO[C@H]6CC(=O)N2[C@H]1[C@H]6[C@H]5C[C@H]43,Potency,[1],inactive
same,Potency,[2],inactive
same,Potency,[3],inactive
COCC1OC(=O)c2coc3c2C1(C)C1=C(C3=O)C2CCC(=O)C2(C)CC1O (configuration not stated),Potency,[1],inactive
same,Potency,[2],inactive
same,Potency,[3],inactive
C[C@@H]1C(=O)O[C@H]2[C@H](O)[C@@]34[C@@H]5OC(=O)[C@@]3(O[C@@H]3OC(=O)[C@@H](O)[C@@]34[C@H](C(C)(C)C)[C@H]5O)[C@@]12O,Potency,[1],inactive
same,Potency,[2],inactive
same,Potency,[3],inactive
CO[C@H]1[C@H](O)[C@H](O[C@H]2CC[C@]3(C)C4CC[C@]5(C)[C@H](C6=CC(=O)OC6)CC[C@]5(O)C4CC[C@@H]3C2)O[C@@H](C)[C@@H]1O (some centres not stated),Potency,[1],inactive
same,Potency,[2],inactive
same,Potency,[3],7.38 µM (active)
CCCCNCC(O)c1ccc(O)cc1 (configuration not stated),Potency,[1],inactive
same,Potency,[2],inactive
N#CCCN,Potency,[1],inactive
same,Potency,[2],inactive
CCOc1ccccc1-n1c(C(C)N2CCN(C(=O)COc3ccc(Cl)cc3)CC2)nc2ccccc2c1=O (configuration not stated),Potency,[1],inactive
same,Potency,[2],inactive
same,Potency,[3],inactive
CCC1(C)CC(=O)NC(=O)C1,Potency,[1],inactive
same,Potency,[2],inactive
Oc1ccc2c3c1O[C@H]1c4oc5ccccc5c4C[C@@]4(O)C(C2)N(CC2CC2)CCC314 (some centres not stated),Potency,[1],inactive
same,Potency,[2],inactive
ClC1C(Cl)C(Cl)C(Cl)C(Cl)C1Cl (configuration not stated),Potency,[1],inactive
same,Potency,[2],inactive
C/C=C(\C)C(=O)OC1C(C)OC(OC2C(C)OC(OC3CCC4(C)C(=CCC5C4CCC4(C)C(C(C)OC6OC(COC7OC(CO)C(O)C(O)C7O)C(O)C(O)C6O)CCC54O)C3)CC2OC)C(O)C1OC (configuration not stated),Potency,[1],inactive
same,Potency,[2],inactive
same,outcome,[3],inactive [at 11.6 µM]
